PubChem BioAssay (EPA / NIEHS)
Calls of active or inactive are those of the source. The calls were made as follows: active = hit-call score of the fitted dose curve at least 0.9, where 1 is the maximum; inactive = score below 0.9.

Test: CCTE_Mundy_HCI_Cortical_Synap_Neur_Matur_NeuriteSpotCountPerNeuriteLength: CCTE's Synaptogenesis and Neurite Maturation Assay in rat cortical cells for Neurite Spot Count per Neurite Length, Mundy Lab (AID 2284210)
Procedure: CCTE_Mundy_HCI_Cortical_Synap&Neurite_Matur is a multiplexed, cell-based-readout assay that uses rat primary cortical cells with measurements taken at 288.33 hours after chemical dosing in a microplate: 96-well plate.CCTE_Mundy_HCI_Cortical_Synap_Neur_Matur_NeuriteSpotCountPerNeuriteLength is one of eight components of the CCTE_Mundy_HCI_Cortical_Synap&Neurite_Matur assay. It measures synaptogenesis and neurite maturation related to number of neurite-associated synapses (synaptophysin puncta) per unit length of neurite using High Content Imaging of fluorescently labelled markers.[…] Using a type of morphology reporter, loss -of-signal activity can be used to understand developmental effects.
Cells are plated onto 96 well plates and allowed 2 hr for attachment to the substrate. At days in vitro (DIV) 5, Cytosine Arabinoside (AraC) is added to arrest glial cell growth. Chemicals are dosed and a media change is performed at DIV 7 of differentiation and is continued through DIV 12 when the experiment is terminated. Cells are fixed with […] and Hoechst Dye. Cells are stained using Millipore Mouse anti-MAP2MAB3418 (1:800) and Millipore Rabbit anti-Synaptophysinsc-1750 (1:250) primary antibodies and Alexa Fluor-488 goat anti-mouse and AlexaFluor-546 goat anti-rabbit secondary antibodies to label neuronal cell nuclei, synapses and neurites. A Cellomics ArrayScan VTi HCS Reader is used for automated image acquisition and analysis of neurite outgrowth.

| Structure (SMILES) | AC50 | outcome |
| --- | --- | --- |
| CNCCC(Oc1ccc(C(F)(F)F)cc1)c1ccccc1 (stereo unspecified) | 12 µM (active) |  |
| Cc1c(O)cccc1C(=O)N[C@@H](CSc1ccccc1)[C@H](O)CN1C[C@H]2CCCC[C@H]2C[C@H]1C(=O)NC(C)(C)C | 6.39 µM (active) |  |
| NC(N)=Nc1nc(CSCCC(N)=NS(N)(=O)=O)cs1 |  | inactive |
| CC(C)(C)NCC(O)c1cc(O)cc(O)c1 (stereo unspecified) |  | inactive |
| CC1(C)S[C@@H]2[C@H](NC(=O)[C@H](N)c3ccccc3)C(=O)N2[C@H]1C(=O)O |  | inactive |
| CN(C)CCC(c1ccc(Cl)cc1)c1ccccn1 (stereo unspecified) |  | inactive |
| [Cl-].[Cl-].[NH2-].[NH2-].[Pt+4] |  | inactive |
| CC1(C)S[C@@H]2[C@H](NC(=O)[C@H](N)c3ccc(O)cc3)C(=O)N2[C@H]1C(=O)O |  | inactive |
| CN(C)C(=O)C(CCN1CCC(O)(c2ccc(Cl)cc2)CC1)(c1ccccc1)c1ccccc1 | 14.9 µM (active) |  |
| C[C@@H]1C[C@H]2[C@@H]3CCC4=CC(=O)C=C[C@]4(C)[C@@]3(F)[C@@H](O)C[C@]2(C)[C@@]1(O)C(=O)CO |  | inactive |
| C[C@H](CS)C(=O)N1CCC[C@H]1C(=O)O |  | inactive |
